The source made the active and inactive calls. Calls come from the whole dose curve; as a rule, active = well fitted activation curve with a large enough effect; inconclusive = small, poorly fitted or top-dose-only effect; inactive = no such curve, though single readings can be large or run the other way.
Potency is the fitted concentration of half-maximal effect.

The experiment can be described thus: Confirmatory qHTS for Identification of Small Molecule Activators of Huntingtin-Antisense Promoter Activity. Conditions: HEK293 HTT-AS promoter firefly luciferase reporter, 24 h; series mostly up to 57.5 µM; activity change, positive = activation: at the top concentration. An excerpt:
Assay Provider: Russell L. Margolis M.D.
Department Neurology, Johns Hopkins University School of Medicine, Baltimore, MD
Huntington's Disease (HD) is a neurodegenerative disorder caused by a CAG repeat expansion in exon 1 of huntingtin (HTT). While there are currently no disease-modifying treatments for HD, recent efforts have focused on development of nucleotide-based therapeutics to lower HTT expression. As an alternative to siRNA or oligonucleotide methods, we hypothesized that suppression of HTT expression might be accomplished by small molecules that either (1) directly decrease HTT expression by suppressing HTT promoter activity or (2) indirectly decrease HTT expression by increasing the promoter activity of HTT-AS, the gene antisense to HTT that appears to inhibit expression of HTT.
We developed and employed a high throughput screen for modifiers of HTT and HTT-AS promoter activity using luminescent reporter HEK293 cells; of the 52,041 compounds tested, we identified 898 replicable hits. We used a rigorous stepwise approach to assess compound toxicity and the capacity of the compounds to specifically lower huntingtin protein in 5 different cell lines, including HEK293 cells, HD lymphoblastoid cells, mouse primary neurons, HD iPSCs differentiated into cortical-like neurons, and HD hESCs. We found no compounds which were able to lower huntingtin without lowering cell viability in all assays, though the potential efficacy of a few compounds at non-toxic doses could not be excluded.
SEQUENCE No. (1, 2, 3, etc.); […] (e.g., Cells, Incubation, Reagent, etc.); VALUE and DESCRIPTION.
1; Reagent; 4 uL; 2,500 Hek293 luciferase reporter cells per wells
3; Compound; 23 nL; Control inhibitor / compound library
5; Reagent; 2.5 uL; Firefly Luc reagent; Dual-Glo Luciferase Reporter Assay System (Promega)
6; Time; 10 min; room temperature incubation
7; Detection; Luminescence; FLuc
NOTES (numbers refer to sequence above)
1; High-throughput screening, measuring luminescence from a Hek293 luciferase reporter, was performed in 1,536 well white-walled tissue-culture treated plates. 2,500 cells were plated in 4 uL of Opti-MEM per well using a Multidrop Combi Reagent Dispenser (ThermoFisher).
2; Assay plates were cultured for 24 hours.
3; Control inhibitor (PTC124; final concentration of 50 uM) and compound library (at final concentrations of 460 nM - 57.5 uM) were added to the assay plate using the Kalypsis Pintool Robotic System equipped with 1536 pinheads.
4; Cells were then incubated for 24 hours at 37C prior to luminescence measurements.
5; In all cases, luminescence was measured using the Dual-Glo Luciferase Reporter Assay System (Promega) following the manufacturer's instructions.
6; Room temperature incubation.
7; Luminescence signal was obtained using the PerkinElmer ViewLux plate reader. Results were normalized to vehicle control (0% activity) and zero RLU (-100% activity).
For orientation: Quantitative high-throughput screening tests each substance at several concentrations.
In the case of `CCOc1ccc(CNC(=O)C2CCN(c3nnc(-n4c(C)ccc4C)s3)CC2)cc1`, the “activity change, positive = activation” value is -69.4% (inactive).
The same measure, in the same setting: the same measure for `CC1Cc2cc(S(=O)(=O)NCc3ccc(F)cc3)ccc2N1C(=O)C1CCC1` (stereo not given): -29.9% (inactive); for `Cc1nc2nncn2c(NCc2ccc(Cl)cc2)c1C`: -93.3% (inactive).
Consider `CCCCOc1cccc(C(=O)N(Cc2ccc(C)o2)c2ccccn2)c1`, for which the “activity change, positive = activation” value was -96.2% (inactive).
With `COC(=O)c1c(C)oc2ccc(N(C(=O)c3ccncc3)S(=O)(=O)c3cc(C)ccc3C)cc12`, the “activity change, positive = activation” value is -90.5% (inactive).
`CC(=O)N1CCCc2cc(S(=O)(=O)N3CCN(c4ccc(F)cc4)CC3)ccc21`: the “activity change, positive = activation” value was -29.3% (inactive).
With `COc1ccc(CCNC(=O)c2ccc3c(c2)CCN3S(=O)(=O)c2ccc(Cl)cc2)cc1`, the “activity change, positive = activation” value is -16.4% (inactive).
Still for that read-out and setting: the same measure for `Cc1ccc(NC(=O)c2ccc(C)c(S(=O)(=O)N3CCCCCC3)c2)cc1`: -54.7% (inactive); for `CCOc1ccc(C(=O)Nc2ccc(-n3nncc3-c3ccc(OC)cc3)cc2)cc1`: -27.6% (inactive).
For `CCC(Oc1ccccc1)C(=O)N1CCN(Cc2cc(=O)n3nc(-c4cccc(C)c4)sc3n2)CC1` (stereo not given), the “activity change, positive = activation” value is -36.5% (inactive).
Take `O=C(CN1CCCN(S(=O)(=O)c2ccc(Br)cc2)CC1)Nc1cccc(C(F)(F)F)c1`: the “activity change, positive = activation” value is -31.7% (inactive).
Regarding `CCc1ccccc1N(C)C(=O)C1CCCN(c2ncnc3c2nc2n3CCCCC2)C1` (stereo not given), the “activity change, positive = activation” value was -45.1% (inactive).
As to `Cc1cc(SCC(=O)Nc2nsc(-c3ccc(C(C)(C)C)cc3)n2)nc2ccccc12`, the Potency is 2690 nM (active).
Take `Cc1ccc(NC(=O)c2ccc(F)c(S(=O)(=O)NCCc3ccccc3)c2)cc1F`: the “activity change, positive = activation” value is -94.3% (inactive).
Regarding `O=C(CCn1cnc2onc(-c3ccc(F)cc3)c2c1=O)Nc1ccc(F)c(Cl)c1`, the “activity change, positive = activation” value is -93.5% (inactive).
As to `CC(=O)N1CCCc2cc(S(=O)(=O)N3CCCC(C(=O)N4CCN(c5ccccc5)CC4)C3)ccc21` (stereo not given), the “activity change, positive = activation” value is -51.9% (inactive).
On to `O=C(NCC(c1cccnc1)N1CCN(Cc2ccccc2)CC1)C(=O)Nc1ccc(Cl)cc1` (stereo not given), for which the “activity change, positive = activation” value was -33.1% (inactive).
Take `COc1cccc(C(=O)Nc2nc(-c3nnn(-c4cccc(Cl)c4C)c3C)ns2)c1`: the “activity change, positive = activation” value is -52.1% (inactive).
Consider `COc1cccc(N2CCN(C(=O)c3cccc(-n4c(C)nc5cccnc54)c3)CC2)c1`, for which the “activity change, positive = activation” value is -84.3% (inactive).
Consider `CCc1ccc(NS(=O)(=O)c2c(C)nc3sc(CC)nn3c2=O)cc1`, for which the “activity change, positive = activation” value was -21.7% (inactive).
Same read-out and setting: the same measure for `O=C(Nc1cc(Cl)cc(Cl)c1)c1ccc(F)c(S(=O)(=O)N2CCc3ccccc32)c1`: -91.7% (inactive).
For `Cc1ccc(C)c(OCCCC(C)(C)C(=O)O)c1`, the “activity change, positive = activation” value is 8.19% (inactive).
For the molecule `CCN(CCCNC(=O)CSc1cc(=O)n(CC)c2ccccc12)c1ccccc1`, the “activity change, positive = activation” value is -10.4% (inactive).
Regarding `Cc1ccc(C)c(NC(=O)C(=O)NCC(c2cccnc2)N2CCN(c3ccc(F)cc3)CC2)c1` (stereo not given), the “activity change, positive = activation” value is -47.4% (inactive).
Still for that read-out and setting: the same measure for `O=C(CSc1nccn1Cc1ccc(F)cc1)Nc1nc2ccccc2s1`: -21.3% (inactive); for `CN(CC(=O)Nc1ccc(OC(F)(F)F)cc1)S(=O)(=O)c1ccc2c(c1)CCC(=O)N2`: -49.6% (inactive).
On the same count and under the same terms, the same measure for `CCOC(=O)C1CCC(CN(Cc2c(Cl)cccc2Cl)S(=O)(=O)c2ccc(Cl)cc2)CC1` (stereo not given): -73.4% (inactive); for `COc1cccc(-c2nc(CS(=O)CC(=O)N3CCN(c4cccc(C(F)(F)F)c4)CC3)c(C)o2)c1` (stereo not given): -59.5% (inactive).
In the case of `COc1ccc(-c2noc(CSc3nnc(-c4ccccc4)n3-c3ccc(F)cc3)n2)c(OC)c1`, the “activity change, positive = activation” value is -30.8% (inactive).
With `COc1ccc(-c2nc3cc(NC(=O)Cc4ccc(Cl)cc4)ccc3o2)cc1OC`, the “activity change, positive = activation” value is -40.8% (inactive).
`CCOC(=O)C1=C(CN2CCN(c3ccc(C)cc3C)CC2)NC(=O)NC1c1ccc(OC)cc1` (stereo not given): the “activity change, positive = activation” value was -91.2% (inactive).
Still for that read-out and setting: the same measure for `O=C(Nc1cccc(F)c1)c1cnc2sc(N3CCCC3)nn2c1=O`: -61.2% (inactive).
As to `O=C(COCc1cc(-c2ccc3c(c2)OCO3)on1)N1CCN(c2cccc(C(F)(F)F)c2)CC1`, the “activity change, positive = activation” value was -23.9% (inactive).
Consider `CCOc1ccc(N(Cc2ccccc2)C(=O)c2nc(SC)ncc2Cl)cc1`, for which the “activity change, positive = activation” value was -31% (inactive).
As to `CCCc1cc(N2CCN(c3ccc(OC)cc3)CC2)n2cnnc2n1`, the “activity change, positive = activation” value was -93.9% (inactive).
Regarding `CCN1C(=O)c2ccccc2Sc2ccc(NC(=O)Nc3ccc(Br)c(C)c3)cc21`, the “activity change, positive = activation” value is -81.9% (inactive).
As for `COc1ccc(Nc2sc(C(=O)c3ccccc3)c(N)c2C(=O)Nc2cc(C)ccc2C)c(OC)c1`, the “activity change, positive = activation” value was -37.6% (inactive).
Regarding `Cc1cccc(S(=O)(=O)Nc2cccc(-c3ccc(N4CCCCC4)nn3)c2)c1`, the Potency was 2390 nM (active).
Turning to `Cc1ccc(CNC(=O)c2ccc(CSc3nc4ccncc4n3Cc3ccc(C)cc3)cc2)cc1`, the “activity change, positive = activation” value is -18.4% (inactive).
Turning to `CCOc1ccc(NC(=O)c2c(Nc3ccccc3C)sc(C(=O)c3ccc(Cl)cc3)c2N)cc1`, the “activity change, positive = activation” value is -30.3% (inactive).

The record behind these values is PubChem BioAssay AID1508622 (National Center for Advancing Translational Sciences (NCATS), 2021).
